Screening data: PubChem BioAssay, several laboratories
RAM inhibit = inhibitors of the yeast RAM network, primary screen, dse1pr::URA3 reporter, 5-FOA selection; 190,000 compounds, 1.8% hits; AID 868, 2007; S. cerevisiae dse1pr::URA3 reporter, 5-FOA growth OD615, 2 d; analog-sensitive cbk1-as2 kinase mutant strain; inhibition, % at 50 µM;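 active means inhibition above a set limit, 3 SD over mean compound inhibition, cut at about 8.4% in these data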;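 further: inhibition rescues growth on 5-FOA so higher OD means more RAM inhibition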
PGE2 EP2 inh = human EP2 receptor antagonists, primary screen, TR-FRET cAMP, C6 glioma cells | 260,000 compounds, 0.52% hits | Prostaglandin E2 receptor EP2 subtype (Homo sapiens), P43116 | inhibition, % at 25 µM | AID 1422, 2008 | C6 glioma cells expressing human EP2; cells stimulated with saturating PGE2;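 active means percent inhibition above 40 after rounding to a whole number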;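 further: rat C6 glioma host cells with rolipram phosphodiesterase inhibitor present; the protocol text gives 20 µM as final concentration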
Target sequence (P43116 whole entry, looked up): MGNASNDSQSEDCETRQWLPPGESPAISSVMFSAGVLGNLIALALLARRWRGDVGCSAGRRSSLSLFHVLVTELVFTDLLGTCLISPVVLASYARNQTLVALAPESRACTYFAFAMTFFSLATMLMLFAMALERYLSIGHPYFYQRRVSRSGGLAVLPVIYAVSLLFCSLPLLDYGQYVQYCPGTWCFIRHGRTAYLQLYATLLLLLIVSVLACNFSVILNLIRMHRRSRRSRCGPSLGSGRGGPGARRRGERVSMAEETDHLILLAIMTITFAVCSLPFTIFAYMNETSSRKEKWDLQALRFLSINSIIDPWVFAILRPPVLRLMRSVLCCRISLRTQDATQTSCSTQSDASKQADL
PG9 binder = binders of HIV-1 gp120 antibody PG9, primary screen, biochemical, TR-FRET; 360,000 compounds, 0.43% hits; inhibition, % at 6.7 µM; TR-FRET gp120-PG9 antibody binding; HIV-1 gp120 / PG9 antibody interaction; in the data active means inhibition above about 8.5%
Rev-erbA mod = modulators of Rev-erb alpha DNA binding, primary screen, biochemical, FITC-DNA, fluorescence polarization, uHTS; activity, % at 10 µM; Nuclear receptor subfamily 1 group D member 1 (Homo sapiens), P20393; AID 1259318, 2017; 370,000 compounds, 0.79% hits; Rev-erbα–FITC-DNA binding, 90 min;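 active means activity above about 14%, limit read from the data; passing the limit was not always enough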
EP2 mod = EP2 receptor modulators, cAMP readout, primary screen, cell-based, HTRF cAMP, PGE2 stimulation | Prostaglandin E2 receptor EP2 subtype (Homo sapiens), P43116 | EP2-expressing cells, cAMP HTRF FRET, PGE2 co-stimulation | induction, % at 25 µM | 260,000 compounds, 0.83% hits | AID 940, 2007;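 active means compounds whose cAMP rise, as percent of the full-agonist control response, exceeds 60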;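 further: rat C6 glioma line stably carrying human EP2 under a CMV promoter; the protocol text gives 20 µM as final concentration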
SKN-1 block = suppressors of acrylamide-induced Pgst-4::GFP reporter in worms, primary screen, SKN-1 inhibitor project, whole organism, uHTS, GFP/RFP fluorescence ratio, strain VP596. C. elegans VP596 Pgst-4::GFP/RFP ratio, 24 h. inhibition, % at 21.8 µM. 360,000 compounds, 0.49% hits. AID 624304, 2012;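 active means interference check ratio from 0.5 to 1.5 plus GFP to RFP signal ratio inhibition reaching or exceeding a fixed threshold, cut at about 30% in these data, passing the limit was not always enough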
Each line names hits and unclear results; the compound was inactive in the other large screens; ! = not active in a repeat. In the library only some 2.9% were active in any assay of this set; here they are far more common.

COc1ccc(OC)c(/C=C/C(=O)OCC(=O)Nc2nnc(-c3ccccc3)o2)c1	none (no result: RAM inhibit, PGE2 EP2 inh, EP2 mod)
CCOc1ccc(CN2CCc3c(nc(N4CCC(C)CC4)[nH]c3=O)C2)cc1OC	none (no result: RAM inhibit, PG9 binder, Rev-erbA mod, SKN-1 block)
CCOC(=O)c1c(NC(=O)CC2SC(N)=NC2=O)sc2c1CCC(C)C2 (configuration not stated)	EP2 mod 68.4!
COc1ccc(-c2cc(=O)c3ccccc3s2)cc1	RAM inhibit 8.8
CCC(=O)N1CCN(c2ccc(NC(=O)COc3ccc(C)cc3)cc2)CC1	none (no result: RAM inhibit, PG9 binder, Rev-erbA mod, SKN-1 block)
O=C(/C=C\Nc1ccccn1)c1ccc(Cl)cc1	SKN-1 block 41
Cc1c(C(=O)N2CCC(c3ccncc3)CC2)oc2ccccc12	none (no result: RAM inhibit, PG9 binder, Rev-erbA mod, SKN-1 block)
CCOC(=O)c1cnc2c(C)c(C)ccc2c1NCCCO	none (no result: RAM inhibit, PG9 binder, Rev-erbA mod, SKN-1 block)
Cc1nn(-c2ccccc2)c2[nH]c(=O)c(CNCc3ccccc3OC(C)C)cc12	none (no result: RAM inhibit, PG9 binder, Rev-erbA mod, SKN-1 block)
Cc1ccsc1C=Nc1ccc(O)cc1	SKN-1 block 28 (no result: PG9 binder, Rev-erbA mod)
CNc1oc(-c2cccs2)nc1S(=O)(=O)c1ccccc1	none
O=C(CCl)Nc1ccccc1Sc1ccccc1	EP2 mod 64
Cc1ccc(C)c2[nH]c(=O)c(CN(Cc3ccco3)Cc3nnnn3C3CCCCC3)cc12	EP2 mod 72 (no result: RAM inhibit, PG9 binder, Rev-erbA mod, SKN-1 block)
Cc1cc(C)c2c(c1)cc(C)c1nnc(SCc3ccccn3)n12	none (no result: RAM inhibit, PG9 binder, Rev-erbA mod, SKN-1 block)
Cc1ccc(-c2cc(N)c(=O)n(CC(=O)NCC3CCCO3)n2)o1 (configuration not stated)	none (no result: RAM inhibit, PG9 binder, Rev-erbA mod, SKN-1 block)
COc1cccc(C(=O)N(Cc2cccs2)C2CCS(=O)(=O)C2)c1 (configuration not stated)	none (no result: RAM inhibit)
Cc1cc2cc(CN(Cc3ccco3)Cc3nnnn3C3CCCCC3)c(=O)[nH]c2cc1C	none (no result: RAM inhibit, PG9 binder, Rev-erbA mod, SKN-1 block)
CCOc1nc(-c2ccncc2)nc2ccccc12	SKN-1 block 39
O=C(Nc1ccc(F)cc1F)N1C2CCC1CC(O)(c1cccnc1)C2 (configuration not stated)	none (no result: RAM inhibit, PG9 binder, Rev-erbA mod, SKN-1 block)
Cc1ccc(S(=O)(=O)CCC(=O)OCC(=O)c2ccc(C)c(C)c2)cc1	RAM inhibit 11
CCOC(=O)C(=O)NNC(=O)c1c(O)c2ccccc2n(CC)c1=O	none (no result: RAM inhibit, PG9 binder, Rev-erbA mod, SKN-1 block)
Cc1cccc(Oc2nc(-c3ccncc3)nc3ccccc23)c1	EP2 mod 71 (no result: RAM inhibit)
Cn1c(=O)cc(-c2ccccc2)c2ccccc21	none
CC(Sc1nc(-c2ccccc2)cs1)C(=O)Nc1ccc(Cl)cn1 (configuration not stated)	RAM inhibit 9.5
COc1ccc(CC[N@+]2(C)COc3cc4oc(=O)cc(C)c4cc3C2)cc1OC	PGE2 EP2 inh 51 (no result: RAM inhibit, PG9 binder, Rev-erbA mod, SKN-1 block)
CSc1cccc(NC(=O)C2C3C=CC4(O3)C2C(=O)N(CCN2CCOCC2)C4C(=O)NC2CCCCC2)c1 (configuration not stated)	SKN-1 block 37 (no result: RAM inhibit, PGE2 EP2 inh, EP2 mod)
CN1c2cccc3cccc(c23)N(C)C1c1cccs1	EP2 mod 64
O=C(OCc1ccccc1)/C(=C/c1ccc(Cl)cc1)NC(=O)c1ccccc1Cl	RAM inhibit 9.2
CCOC(=O)N1CCN(C(=O)c2ccc3c(c2)sc2nc(-c4ccc(OC)cc4)cn23)CC1	none
CC(C)(C)NC(=O)C(c1ccccc1)N(Cc1cccnc1)C(=O)c1csnn1 (configuration not stated)	none (no result: RAM inhibit, PG9 binder, Rev-erbA mod, SKN-1 block)
